# High-throughput results (PubChem)
# ugtP null kill: kills S. aureus RN4220 lacking UgtP | AID 1259309 | growth inhibition, % (concentration not given with the values) | hit rate 0.54% among 330,000 | S. aureus RN4220 ugtP deletion, OD600 growth, 16 h; in the data active = growth inhibition above about 68%;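 note: plate controls were untreated wells for no effect and antibiotic for full effect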
# CCHFV vOTU inh: blocks the CCHF virus ovarian tumor domain protease. CCHFV vOTU protease, Pep-AMC fluorescence. inhibition, % at 11.5 µM. hit rate 0.55% among 370,000. AID 651958; in the data active = inhibition above about 30%; note: 0% = vehicle wells with enzyme and 100% = no enzyme wells
# Mtb hypoxia rep: inhibitors of hypoxia-regulated fluorescent reporter in Mycobacterium tuberculosis. M. tuberculosis hypoxia-regulated fluorescent reporter, fluorescence. fluorescence inhibition, % (concentration not given with the values). hit rate 0.1% among 300,000. AID 1159583; in the data active = fluorescence inhibition mostly above about 23%, no sharp cut-off; inactive = mostly below about 17%
# BJeLR lethal: BJeLR cell viability loss. BJeLR (HRASV12) viability, CellTiter-Glo ATP luminescence, 48 h. inhibition, % (concentration not given with the values). hit rate 0.17% among 300,000. AID 1554; in the data active = inhibition above about 50%
# RN4220 kill: S. aureus RN4220 growth inhibition. OD600, 16 h. inhibition, % (no concentration beside the values). hit rate 0.33% among 330,000; in the data active = inhibition above about 85%;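 note: plate controls were untreated cells for no effect and reference antibiotic for full effect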
# RecA splice inh: inhibitors of M. tuberculosis RecA intein splicing. P9WHJ3. cell-free RecA intein splicing, fluorescence. inhibition, % (test concentration not listed). hit rate 0.75% among 290,000; in the data active = inhibition above about 30%;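 note: 0% = vehicle wells and 100% = reference inhibitor control wells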
# Target sequence (P9WHJ3 whole entry, looked up, canonical isoform): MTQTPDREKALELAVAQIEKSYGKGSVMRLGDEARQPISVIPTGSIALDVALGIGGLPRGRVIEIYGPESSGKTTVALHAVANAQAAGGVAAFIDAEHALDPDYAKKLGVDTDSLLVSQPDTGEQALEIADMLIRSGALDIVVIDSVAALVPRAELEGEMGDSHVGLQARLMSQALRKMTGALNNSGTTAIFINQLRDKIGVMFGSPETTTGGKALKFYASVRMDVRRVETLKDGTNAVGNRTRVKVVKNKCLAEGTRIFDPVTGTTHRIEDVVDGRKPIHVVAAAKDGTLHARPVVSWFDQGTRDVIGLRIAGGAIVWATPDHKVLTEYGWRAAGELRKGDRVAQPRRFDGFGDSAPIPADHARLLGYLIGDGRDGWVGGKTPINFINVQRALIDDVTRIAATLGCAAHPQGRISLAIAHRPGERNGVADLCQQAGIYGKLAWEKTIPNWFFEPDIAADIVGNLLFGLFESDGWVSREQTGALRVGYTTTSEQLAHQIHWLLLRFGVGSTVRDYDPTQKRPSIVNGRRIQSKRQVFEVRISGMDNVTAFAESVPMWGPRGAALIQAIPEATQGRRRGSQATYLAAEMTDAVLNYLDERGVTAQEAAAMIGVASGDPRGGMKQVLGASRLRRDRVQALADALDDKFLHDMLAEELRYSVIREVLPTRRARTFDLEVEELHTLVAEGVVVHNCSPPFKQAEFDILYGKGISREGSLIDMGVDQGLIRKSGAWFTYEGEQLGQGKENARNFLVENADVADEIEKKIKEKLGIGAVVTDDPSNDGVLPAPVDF
# Starred values were filed as active, the others as inactive; i = inactive; . = no result given. The list is not random: actives were taken first. Their share in the collection is about 1.6%.
SMILES,ugtP null kill,CCHFV vOTU inh,Mtb hypoxia rep,BJeLR lethal,RN4220 kill,RecA splice inh
Nc1nc(-c2ccccc2)c(-c2ccccc2)s1,35.4,4.8,.,-1.1,-0.8,8.6
CC(C)=CCC[C@](C)(OC1OC(COC2OC(CO)C(O)C(O)C2O)C(O)C(O)C1O)C1CC[C@]2(C)C1C(=O)CC1[C@@]3(C)CCC(OC4OC(CO)C(O)C(O)C4O)C(C)(C)C3CC[C@]12C (some centres not stated),-9.8,.,2.7,.,1.6,.
O=C(/C=C(\c1ccc(Cl)cc1)n1cncn1)c1ccc(Cl)cc1,2.2,.,36.0*,-7.0,-1.6,7.9
CCOC(=O)c1c(C)oc2c1c(C=NC1CCS(=O)(=O)C1)c(O)c1ccccc12 (configuration not stated),-3.6,25.7,-0.2,-1.6,1.5,1.2
CCC[C@@H](CN1CCC[C@H]1CN1C(N)=NC[C@H]1CC(C)C)N1C[C@@H](Cc2ccccc2)N(CCc2ccc(Cl)c(Cl)c2)C1=N,100.1*,6.3,.,.,100.1*,.
O=C(CCSc1nnc(-c2ccccc2)o1)N1CCOCC1,10.8,-1.1,40.4*,0.5,12.3,0.1
Cc1ccc(C)c(NC(=O)CN2C(=O)NC(C)(c3ccc4c(c3)OCCO4)C2=O)c1 (configuration not stated),4.5,-2.0,33.9*,.,-0.8,.
CCOC(=O)c1c(NC(C)=O)sc2c(OCCN(CC)CC)c(Br)ccc12,1.1,5.0,1.4,0.0,0.8,-2.8
CCC(CC)NC(=O)Nc1cccc(C)c1C,6.7,-2.6,8.9,-1.7,6.4,1.3
COC(=O)c1ccc2c(c1O)C(=O)c1ccccc1C2=O,97.1*,6.6,10.4,-3.0,96.9*,44.4*
CC(C)(C)OC(=O)CC1CC=CCC(CC(=O)NCCO)C(=O)NC(Cc2c[nH]c3ccccc23)COC1=O (configuration not stated),-3.3,.,0.9,.,5.4,.
CCCCN1CC(=O)N2C3c4cc(C)ccc4OCC3C(C(=O)OCC)[C@]2(C)C1=O (some centres not stated),6.1,.,7.0,.,4.7,.
NC(CO)c1cn(C(CCC(=O)O)C(=O)N2CCNCC2)nn1 (configuration not stated),-5.1,.,9.6,.,6.6,.
CCCCNS(=O)(=O)c1ccc2nc(SCC(=O)Nc3sccc3C#N)[nH]c2c1,-4.5,29.6*,.,0.4,-0.3,9.7
COc1ccc(C2CC(=O)C=C(c3cccc(Cl)c3O)C2)cc1OC (configuration not stated),-12.7,.,10.7,.,4.8,.
CC(C)OC(=O)c1cc2c(=O)[nH]c(C(Cl)(Cl)Cl)nc2o1,86.7*,1.9,10.0,5.7,91.9*,-0.8
CCC1CCCCN1S(=O)(=O)c1ccc(C(=O)Nc2nnc(-c3cccs3)o2)cc1 (configuration not stated),99.2*,.,7.2,.,94.5*,.
COC(=O)C1=C(c2ccc(S(C)(=O)=O)cc2)CC2CCC1N2C(=O)NCc1ccccc1 (configuration not stated),1.7,.,12.1,.,4.1,.
COC(=O)C1=C(c2ccccc2OCc2ccccc2)CC2CCC1N2C(=O)NCCOc1ccc(OC)cc1 (configuration not stated),-14.8,.,-6.0,.,-10.1,.
CCOC(=O)[C@]12Cc3cc(C)ccc3C1N(Cc1ccccc1)C(=O)c1ccccc12 (some centres not stated),-10.6,.,7.9,.,2.0,.
CCOC(=O)C1C2COc3ccccc3C2N2C(=O)c3cc(OC)ccc3NC(=O)[C@@]12C (some centres not stated),-6.3,.,7.3,.,5.3,.
CCOC(=O)C1=C(c2ccccc2)c2ccccc2OC1C(=O)OCC (configuration not stated),89.3*,3.5,6.4,.,4.4,.
COc1ccc(N2CCN(C(=O)c3ccc(CS(=O)Cc4ccc(Cl)cc4)o3)CC2)cc1 (configuration not stated),99.3*,27.1,1.3,-13.6,-8.0,0.1
Oc1nc(Nc2cccc(Cl)c2)sc1/C=C1\C=Nc2ccccc21,99.6*,0.6,4.3,-8.3,100.3*,-1.7
Cc1cccc(N2CCN(C(=O)c3ccc(CS(=O)Cc4cccc(Cl)c4)o3)CC2)c1C (configuration not stated),90.4*,7.3,-0.7,24.3,-1.1,0.3
SMILES,ugtP null kill,CCHFV vOTU inh,Mtb hypoxia rep,BJeLR lethal,RN4220 kill,RecA splice inh
C=C(C)C(=O)Nc1cccc(C2=NOC3(C2)CC(C(N)=O)N(C(=O)c2ccccc2C(=O)c2ccccc2)C3)c1 (configuration not stated),2.4,.,3.8,.,3.9,.
Cn1cccc1/C=C1\SC(=Nc2ccc(O)cc2)NC1=O,-2.2,4.8,1.8,62.3*,4.2,1.1
CCOc1cc(C=O)c(Br)cc1OC1CCCC1,87.2*,2.6,.,0.8,-9.0,7.3
CCOC(=O)c1cc(CC)sc1NC(=O)C(c1ccccc1)c1ccccc1,89.3*,6.3,13.8,7.7,0.1,0.2
CCN(CC)c1ccc(/C=C2\C(=O)NC(=S)N(c3ccc(OC)cc3OC)C2=O)o1,-1.3,.,53.9*,-9.0,0.7,-3.7
CC/C(=C/c1sc2ccc(C)cc2[n+]1CCO)SC,5.1,12.7,2.5,10.3,2.3,34.0*
COc1ccc(NC(=O)c2cccc(N3C(=O)C4C5C=CC(C5)C4C3=O)c2)cc1Cl (configuration not stated),.,14.9,.,6.7,.,93.5*
CC1NC(=O)c2cc([N+](=O)[O-])cc(F)c2NCCCC(C(N)=O)NC(=O)C(CC(N)=O)NC1=O (configuration not stated),3.4,.,8.2,.,5.1,.
COC12C(COC(N)=O)C3=C(C(=O)C(C)=C(N)C3=O)N1CC1C2N1C (configuration not stated),100.3*,6.2,.,-19.1,100.0*,6.5
Cn1cccc1/C=C1\SC(=Nc2ccccc2)NC1=O,-11.6,6.2,1.6,28.7,3.6,1.0
Cn1c(CNc2cccc(Cl)c2)nnc1SCC(=O)OC1CCCCC1,0.7,10.3,10.6,4.9,7.3,3.3
CCCOc1ccc2oc(=O)c3c(c2c1)CCCN3C(=O)CN1CCc2ccccc2C1,85.8*,14.6,.,.,9.9,3.3
CCN(CC)S(=O)(=O)c1ccc(NN=Cc2ccc(O)cc2O)nc1,-3.3,.,7.7,.,12.4,.
C=CCn1c(=O)c(C(=O)NCCc2ccccc2)c(O)c2ccccc21,27.9,-1.5,4.4,-0.2,8.2,3.1
C[C@@]12C(=O)N(Cc3ccccc3)CC(=O)N1C1c3cc(Cl)ccc3OCC1C2c1ccccc1 (some centres not stated),8.0,.,15.5,.,-1.3,.
Cc1cc(O)c(C(C)C)cc1N=Cc1cc([N+](=O)[O-])ccc1O,33.5,21.0,1.4,-4.6,-0.4,-1.8
COc1ccc(/C=C2\SC(=S)N(CCC(=O)Nc3cccc(O)c3)C2=O)cc1OC,-1.5,3.3,7.3,-1.9,2.6,2.2
CCOc1ccc2nc3cc(NCc4ccc(OC)cc4)ccc3c(N)c2c1,100.0*,.,-5.8,6.6,100.6*,i
COC(=O)c1c(C)oc2ccc(N(C(=O)c3ccncc3)S(=O)(=O)c3ccc4ccccc4c3)cc12,11.5,-5.8,9.8,4.1,3.2,38.4*
CC(=NNc1ccccn1)c1ccc(OC(F)F)cc1,92.6*,.,-14.8,.,2.7,.
O=C(Sc1ccc(Cl)cc1)c1ccccn1,84.3*,3.4,10.2,1.4,-1.0,0.4
O=C(Nc1cccc(-c2csc(Nc3ccc(Cl)cc3)n2)c1)c1ccccc1,38.3,1.7,9.4,-11.3,15.3,2.4
CC(=O)c1ccc2c(c1)c(C#N)c1ccccc1[n+]2[O-],32.9,6.2,41.8*,17.0,34.7,-1.1
